Some test systems named below: SR leukemia; RPMI-8226 leukemia; OVCAR-8 ovarian; OVCAR-5 ovarian; OVCAR-4 ovarian; SK-OV-3 ovarian; IGROV1 ovarian; OVCAR-3 ovarian; HS 578T breast; NCI/ADR-RES ovarian; T-47D breast; BT-549 breast; MDA-MB-435 melanoma; SW-620 colon; MCF7 breast; HCT-116 colon; HCC-2998 colon; KM12 colon.
Common to all, as to test: NCI-60 one-dose screen, 48 h (100 = growth as untreated, 0 = no growth, -100 = all killed)
Conditions in all cases: 10 µM

About 83,000 compounds went through this panel and 20% of them were active in at least one assay; those are over-represented in the sample as a whole.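 In brief: 96-well plates, 48 h treatment, single concentration, percent growth endpoint.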 A number with no mark means an inactive call. Activity calls are given as the source filed them. How the source made its calls: active means growth percent below 10; inactive means the rest.

Take `Cc1cccc2c1O/C(=C\c1ncc([N+](=O)[O-])n1C)C2=O`: the growth with SR leukemia is 9.3% (active); in the experiment on RPMI-8226 leukemia, -13% (active); in the experiment on OVCAR-8 ovarian it was -21.3% (active); in the experiment with OVCAR-5 ovarian, -15.7% (active); in the experiment with OVCAR-4 ovarian, -2.81% (active); with SK-OV-3 ovarian it was -17.5% (active). Moreover, the growth with IGROV1 ovarian is -18.1% (active); in the experiment with OVCAR-3 ovarian, -12.2% (active); in the experiment with HS 578T breast it was -23.9% (active); with NCI/ADR-RES ovarian it was 2.37% (active); in the experiment on T-47D breast, 89.7%; in the experiment with BT-549 breast, -53.7% (active). Besides, the growth in the experiment with MDA-MB-435 melanoma was -54.1% (active); in the experiment on SW-620 colon it was -11.6% (active); in the experiment with MCF7 breast, 2.72% (active); in the experiment with HCT-116 colon, -66.6% (active); in the experiment on HCC-2998 colon, -73.1% (active); in the experiment on KM12 colon, -50.6% (active).
Regarding `CN1CCN(c2nc(-c3cccnc3)nc3sc4c(c23)CCCCCC4)CC1`, the growth with SR leukemia is 34.2%; with RPMI-8226 leukemia, 80.6%; with OVCAR-8 ovarian, 95.1%; in the experiment on OVCAR-5 ovarian, 104%; in the experiment on OVCAR-4 ovarian, 80.8%; in the experiment with SK-OV-3 ovarian, 97.2%. Also, the growth in the experiment with IGROV1 ovarian is 102%; in the experiment on OVCAR-3 ovarian it was 95.8%; in the experiment with HS 578T breast, 85.3%; in the experiment with NCI/ADR-RES ovarian, 89.3%; with T-47D breast, 77.4%; in the experiment with BT-549 breast, 95.3%. The growth is 98.4% in the experiment on MDA-MB-435 melanoma; 102% with SW-620 colon; 88.2% in the experiment on MCF7 breast; 85.3% in the experiment on HCT-116 colon; 56.7% in the experiment on HCC-2998 colon; 100% in the experiment on KM12 colon.
Regarding `c1ccc(OCCC[P+](c2ccccc2)(c2ccccc2)c2ccccc2)cc1`, the growth in the experiment with SR leukemia is -21.2% (active); in the experiment with RPMI-8226 leukemia, -27.6% (active); in the experiment with OVCAR-8 ovarian, 7.15% (active); in the experiment on OVCAR-5 ovarian, 29%; with OVCAR-4 ovarian, 8.32% (active); in the experiment with SK-OV-3 ovarian it was 19.6%. Also, the growth in the experiment on IGROV1 ovarian is 10.5%; in the experiment with OVCAR-3 ovarian, 7.59% (active); with HS 578T breast it was 43.3%; with NCI/ADR-RES ovarian, 93.3%; in the experiment on T-47D breast, 13.3%; in the experiment with BT-549 breast it was 11%. The growth in the experiment with MDA-MB-435 melanoma is 0.653% (active); in the experiment on SW-620 colon, 18.9%; in the experiment with MCF7 breast, 4.3% (active); in the experiment with HCT-116 colon, 6.18% (active); in the experiment on HCC-2998 colon it was 14.3%; in the experiment with KM12 colon, 6.18% (active).
As to `COc1ccc(C2C=C(c3ccc(Cl)cc3)N=C3SC=CN32)c(Br)c1` (centres undefined), the growth in the experiment on SR leukemia is 59.2%; in the experiment with RPMI-8226 leukemia, 52.3%; with OVCAR-8 ovarian, 67.3%; with OVCAR-5 ovarian it was 98.2%; with OVCAR-4 ovarian, 80.9%; in the experiment with SK-OV-3 ovarian, 117%. The growth in the experiment with IGROV1 ovarian was 98.1%; in the experiment on OVCAR-3 ovarian, 60.5%; with HS 578T breast, 94.8%; in the experiment on NCI/ADR-RES ovarian, 89.9%; with T-47D breast, 71.8%; in the experiment with BT-549 breast, 96.7%. Moreover, the growth is 69.2% with MDA-MB-435 melanoma; 91.3% in the experiment with SW-620 colon; 75.3% in the experiment on MCF7 breast; 54% in the experiment on HCT-116 colon; 86.9% in the experiment with HCC-2998 colon; 62.3% in the experiment on KM12 colon.
With `O=C1/C(=C/c2ccc(O)cc2O)N=C2SCCCN12`, the growth was 89.8% in the experiment with SR leukemia; 103% in the experiment on RPMI-8226 leukemia; 97.5% with OVCAR-8 ovarian; 92.9% with OVCAR-5 ovarian; 97.1% in the experiment with OVCAR-4 ovarian; 102% in the experiment on SK-OV-3 ovarian. Moreover, the growth in the experiment on IGROV1 ovarian was 101%; in the experiment with OVCAR-3 ovarian, 98.6%; with HS 578T breast, 105%; in the experiment on NCI/ADR-RES ovarian, 98.7%; in the experiment with T-47D breast, 85%; in the experiment with BT-549 breast, 96.9%. In addition, the growth was 99.2% in the experiment with MDA-MB-435 melanoma; 107% with SW-620 colon; 108% with MCF7 breast; 99.5% with HCT-116 colon; 119% with HCC-2998 colon; 91.3% in the experiment with KM12 colon.
Take `CS(=O)(=O)Nc1ccc(OCc2nnc(-c3ccc(Cl)cc3)o2)c(F)c1`: the growth was 81.2% in the experiment with SR leukemia; 87.9% with RPMI-8226 leukemia; 98.1% with OVCAR-8 ovarian; 99.5% in the experiment with OVCAR-5 ovarian; 82.1% in the experiment on OVCAR-4 ovarian; 88.8% with SK-OV-3 ovarian. Also, the growth with IGROV1 ovarian was 104%; with OVCAR-3 ovarian it was 107%; in the experiment on HS 578T breast, 98.1%; in the experiment with NCI/ADR-RES ovarian, 96.9%; in the experiment on T-47D breast, 63.1%; in the experiment on BT-549 breast, 89.4%. Also, the growth in the experiment on MDA-MB-435 melanoma was 104%; in the experiment with SW-620 colon, 108%; with MCF7 breast, 81.7%; with HCT-116 colon, 86.9%; with HCC-2998 colon, 101%; in the experiment with KM12 colon it was 98.6%.
As to `CCOC(=O)Nc1ccc2c(c1)C(=O)N(CCOC)c1ccccc1O2`, the growth was 17.5% in the experiment on SR leukemia; 22.2% in the experiment on RPMI-8226 leukemia; 52.8% in the experiment on OVCAR-8 ovarian; 87.9% with OVCAR-5 ovarian; 62.1% in the experiment with OVCAR-4 ovarian; 37.3% in the experiment on SK-OV-3 ovarian. In addition, the growth with IGROV1 ovarian was 57.8%; in the experiment on OVCAR-3 ovarian, 8.46% (active); in the experiment on HS 578T breast, 44.4%; with NCI/ADR-RES ovarian, 24.1%; in the experiment with T-47D breast it was 30.5%; in the experiment with BT-549 breast it was 52.8%. The growth in the experiment with MDA-MB-435 melanoma is -14.2% (active); in the experiment with SW-620 colon, 32%; with MCF7 breast it was 14.4%; in the experiment on HCT-116 colon, 24.4%; in the experiment with HCC-2998 colon, 55.3%; in the experiment with KM12 colon it was 23%.
As to `COc1ccccc1S(=O)(=O)Nc1ccc2c(c1)CN(C)C(=O)N2`, the growth in the experiment on SR leukemia is 36%; with RPMI-8226 leukemia, 4.25% (active); in the experiment on OVCAR-8 ovarian it was 56.2%; in the experiment on OVCAR-5 ovarian, 74.5%; in the experiment on OVCAR-4 ovarian, 43.1%; in the experiment with SK-OV-3 ovarian, 49.1%. The growth is 24% with IGROV1 ovarian; 32.2% in the experiment on OVCAR-3 ovarian; 33.7% in the experiment on HS 578T breast; 68.9% in the experiment on NCI/ADR-RES ovarian; 31.4% in the experiment with T-47D breast; 101% in the experiment with BT-549 breast. The growth is 34.2% in the experiment with MDA-MB-435 melanoma; 59.4% with SW-620 colon; 21.5% in the experiment on MCF7 breast; 49.7% in the experiment on HCT-116 colon; 64.4% in the experiment with HCC-2998 colon; 45% with KM12 colon.

For the origin of these results see PubChem BioAssay (NCI).
